Assay results: the supplement of paper PMC10849652
Of roughly 7,900 targets only a part is listed; those with a hit were picked by preference. About 0.6% of all pairs of compound and target were hits.

What follows are targets tested with C1COCCN1CCN2C3=CC=CC=C3N=C2NC(=O)C4=CC(=CC=C4)[N+](=O)[O-] [IRAK-1-4 Inhibitor I] (assay: log2 fold change, soluble protein after heating vs DMSO (PISA); higher = thermal stabilisation; K562 cells, 10 uM, 30 min; active = over 0.2 and 3.5 SD of the protein, either way, in both replicates (recomputed)).
Outline: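 Soluble protein was defined as the supernatant after 21,000xg for 90 min. It came from K562 cells at 2×10^6 cells/mL given 10 μM compound for 30 min, heated in aliquots for 3 min across 48°C-58°C, pooled, and extracted in PBS with 0.5% NP-40 at 4°C, and was quantified by TMTpro 16plex LC-MS/MS with equalised channel sums. Thermal stability against control samples, from duplicates, is reported as log2 fold change.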

Sequence of UniProt O60264 (O60264 whole entry, looked up): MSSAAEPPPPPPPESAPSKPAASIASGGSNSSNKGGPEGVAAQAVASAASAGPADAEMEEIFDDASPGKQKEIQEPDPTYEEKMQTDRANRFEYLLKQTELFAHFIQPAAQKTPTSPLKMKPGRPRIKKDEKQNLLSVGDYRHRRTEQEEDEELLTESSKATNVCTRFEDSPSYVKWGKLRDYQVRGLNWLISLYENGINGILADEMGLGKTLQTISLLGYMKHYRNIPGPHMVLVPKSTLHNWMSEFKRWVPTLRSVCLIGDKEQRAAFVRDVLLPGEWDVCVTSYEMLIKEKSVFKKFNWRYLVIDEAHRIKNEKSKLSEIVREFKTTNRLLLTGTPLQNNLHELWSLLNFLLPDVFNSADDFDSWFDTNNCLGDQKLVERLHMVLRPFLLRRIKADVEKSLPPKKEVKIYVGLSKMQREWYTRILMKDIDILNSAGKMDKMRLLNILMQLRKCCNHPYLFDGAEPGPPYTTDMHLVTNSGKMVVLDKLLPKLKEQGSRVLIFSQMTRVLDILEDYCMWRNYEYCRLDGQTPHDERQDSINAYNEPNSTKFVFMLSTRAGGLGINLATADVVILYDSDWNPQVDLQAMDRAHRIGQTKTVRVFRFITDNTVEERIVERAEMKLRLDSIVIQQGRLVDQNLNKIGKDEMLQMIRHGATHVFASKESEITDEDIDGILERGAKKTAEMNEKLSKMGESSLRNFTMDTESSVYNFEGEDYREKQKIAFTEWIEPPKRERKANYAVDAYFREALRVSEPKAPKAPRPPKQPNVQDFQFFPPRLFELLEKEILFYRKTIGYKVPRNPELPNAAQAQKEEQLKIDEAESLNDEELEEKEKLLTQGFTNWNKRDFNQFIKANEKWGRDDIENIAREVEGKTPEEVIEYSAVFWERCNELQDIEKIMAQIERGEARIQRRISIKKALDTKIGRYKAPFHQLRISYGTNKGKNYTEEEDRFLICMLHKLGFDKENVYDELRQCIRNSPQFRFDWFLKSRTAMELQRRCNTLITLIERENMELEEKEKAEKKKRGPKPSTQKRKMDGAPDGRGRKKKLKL
Sequence of UniProt P35270 (P35270 whole entry, looked up): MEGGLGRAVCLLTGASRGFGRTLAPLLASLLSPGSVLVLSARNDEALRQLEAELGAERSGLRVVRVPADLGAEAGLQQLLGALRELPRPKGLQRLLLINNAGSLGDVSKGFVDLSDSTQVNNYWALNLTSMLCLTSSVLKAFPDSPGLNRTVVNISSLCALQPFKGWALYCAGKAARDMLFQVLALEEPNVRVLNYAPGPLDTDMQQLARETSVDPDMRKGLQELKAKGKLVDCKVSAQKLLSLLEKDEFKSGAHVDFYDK
Sequence of UniProt Q8TC07 (Q8TC07 whole entry, looked up): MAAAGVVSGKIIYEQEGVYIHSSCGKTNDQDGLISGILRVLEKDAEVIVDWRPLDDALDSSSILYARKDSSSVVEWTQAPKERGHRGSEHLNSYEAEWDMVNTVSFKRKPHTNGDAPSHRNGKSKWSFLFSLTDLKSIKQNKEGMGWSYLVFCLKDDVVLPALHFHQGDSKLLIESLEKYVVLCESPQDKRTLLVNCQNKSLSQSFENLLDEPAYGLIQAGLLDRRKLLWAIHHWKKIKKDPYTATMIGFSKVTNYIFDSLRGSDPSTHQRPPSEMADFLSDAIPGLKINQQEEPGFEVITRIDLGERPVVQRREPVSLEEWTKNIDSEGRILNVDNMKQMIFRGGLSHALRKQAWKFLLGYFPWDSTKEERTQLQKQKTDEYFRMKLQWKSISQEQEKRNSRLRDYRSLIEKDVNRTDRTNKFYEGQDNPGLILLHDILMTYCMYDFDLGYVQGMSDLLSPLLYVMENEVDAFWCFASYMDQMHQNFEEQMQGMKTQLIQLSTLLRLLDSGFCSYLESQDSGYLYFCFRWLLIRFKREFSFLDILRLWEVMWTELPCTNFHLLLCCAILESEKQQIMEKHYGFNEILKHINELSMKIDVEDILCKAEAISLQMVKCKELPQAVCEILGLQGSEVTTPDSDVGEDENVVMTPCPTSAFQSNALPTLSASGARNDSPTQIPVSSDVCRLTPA
Sequence of UniProt Q96DW6 (Q96DW6 whole entry, looked up): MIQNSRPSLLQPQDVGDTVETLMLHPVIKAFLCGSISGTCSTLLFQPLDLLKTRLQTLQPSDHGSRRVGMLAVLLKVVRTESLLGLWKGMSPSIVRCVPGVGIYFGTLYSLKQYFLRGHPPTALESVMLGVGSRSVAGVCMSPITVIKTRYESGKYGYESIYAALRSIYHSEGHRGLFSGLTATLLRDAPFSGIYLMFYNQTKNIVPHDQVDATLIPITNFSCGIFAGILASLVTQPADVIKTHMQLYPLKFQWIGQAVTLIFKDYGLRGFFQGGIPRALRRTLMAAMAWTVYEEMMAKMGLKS
Sequence of UniProt Q9Y5L4 (Q9Y5L4 whole entry, looked up): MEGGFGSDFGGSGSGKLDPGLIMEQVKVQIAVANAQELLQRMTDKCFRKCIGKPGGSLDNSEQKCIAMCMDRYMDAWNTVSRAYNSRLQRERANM
Sequence of UniProt Q07157 (Q07157 whole entry, looked up): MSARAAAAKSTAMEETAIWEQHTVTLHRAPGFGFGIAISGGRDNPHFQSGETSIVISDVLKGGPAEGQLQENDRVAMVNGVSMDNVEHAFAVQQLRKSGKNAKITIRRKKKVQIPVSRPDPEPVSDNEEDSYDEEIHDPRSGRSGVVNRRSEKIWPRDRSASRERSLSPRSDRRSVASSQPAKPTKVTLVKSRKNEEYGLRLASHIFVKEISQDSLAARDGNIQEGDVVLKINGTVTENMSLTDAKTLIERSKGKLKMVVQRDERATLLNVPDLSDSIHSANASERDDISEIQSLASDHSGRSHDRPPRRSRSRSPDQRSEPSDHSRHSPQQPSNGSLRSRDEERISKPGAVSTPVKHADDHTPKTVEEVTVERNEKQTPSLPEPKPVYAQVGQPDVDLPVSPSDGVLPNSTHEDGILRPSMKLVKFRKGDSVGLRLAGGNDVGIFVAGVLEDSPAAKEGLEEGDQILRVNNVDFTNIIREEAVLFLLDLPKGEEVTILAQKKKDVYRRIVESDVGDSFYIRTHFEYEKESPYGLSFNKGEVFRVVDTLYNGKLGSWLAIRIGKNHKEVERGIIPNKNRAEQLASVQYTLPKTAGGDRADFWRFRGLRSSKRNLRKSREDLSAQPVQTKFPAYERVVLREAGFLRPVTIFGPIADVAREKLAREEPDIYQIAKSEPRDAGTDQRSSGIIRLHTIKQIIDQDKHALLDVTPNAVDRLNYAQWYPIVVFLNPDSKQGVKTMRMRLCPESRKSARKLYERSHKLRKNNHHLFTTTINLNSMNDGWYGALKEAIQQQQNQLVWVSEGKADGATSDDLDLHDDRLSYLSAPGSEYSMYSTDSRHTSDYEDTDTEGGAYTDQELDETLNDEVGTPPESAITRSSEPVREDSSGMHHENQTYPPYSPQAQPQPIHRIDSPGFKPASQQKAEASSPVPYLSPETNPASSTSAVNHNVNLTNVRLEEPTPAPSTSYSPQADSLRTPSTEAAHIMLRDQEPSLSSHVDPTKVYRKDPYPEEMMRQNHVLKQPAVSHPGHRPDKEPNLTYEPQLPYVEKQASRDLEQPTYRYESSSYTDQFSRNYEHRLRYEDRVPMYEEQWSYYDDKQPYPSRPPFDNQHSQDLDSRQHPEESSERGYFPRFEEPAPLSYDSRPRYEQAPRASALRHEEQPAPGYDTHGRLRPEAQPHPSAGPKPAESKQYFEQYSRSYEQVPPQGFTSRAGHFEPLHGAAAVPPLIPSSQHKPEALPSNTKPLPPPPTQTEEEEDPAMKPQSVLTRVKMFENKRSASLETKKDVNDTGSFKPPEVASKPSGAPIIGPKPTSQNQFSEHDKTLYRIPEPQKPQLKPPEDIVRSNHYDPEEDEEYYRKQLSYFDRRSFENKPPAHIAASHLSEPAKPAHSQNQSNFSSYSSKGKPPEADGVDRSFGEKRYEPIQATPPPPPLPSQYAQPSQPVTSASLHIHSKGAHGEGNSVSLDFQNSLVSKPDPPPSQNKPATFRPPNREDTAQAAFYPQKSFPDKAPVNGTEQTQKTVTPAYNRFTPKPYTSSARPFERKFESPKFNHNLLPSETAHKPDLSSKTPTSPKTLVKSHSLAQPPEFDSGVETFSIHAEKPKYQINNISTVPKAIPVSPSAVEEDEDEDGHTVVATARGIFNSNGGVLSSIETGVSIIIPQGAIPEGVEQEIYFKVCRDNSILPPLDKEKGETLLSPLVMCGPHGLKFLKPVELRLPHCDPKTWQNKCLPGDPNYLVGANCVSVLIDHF
Sequence of UniProt P27105 (P27105 whole entry, looked up): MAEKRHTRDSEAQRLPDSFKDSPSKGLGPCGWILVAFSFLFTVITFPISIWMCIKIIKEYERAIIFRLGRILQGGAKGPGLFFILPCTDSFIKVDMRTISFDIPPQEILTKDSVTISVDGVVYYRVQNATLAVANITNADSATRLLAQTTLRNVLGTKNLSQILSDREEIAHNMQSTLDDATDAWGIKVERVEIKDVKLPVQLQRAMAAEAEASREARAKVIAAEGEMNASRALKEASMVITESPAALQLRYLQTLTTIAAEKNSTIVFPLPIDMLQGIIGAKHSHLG
Sequence of UniProt O00193 (O00193 whole entry, looked up): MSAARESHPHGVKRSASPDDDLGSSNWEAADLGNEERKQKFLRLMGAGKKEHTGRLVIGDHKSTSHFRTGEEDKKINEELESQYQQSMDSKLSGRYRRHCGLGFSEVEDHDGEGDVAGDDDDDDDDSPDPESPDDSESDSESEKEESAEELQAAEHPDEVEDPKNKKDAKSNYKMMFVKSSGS
Sequence of UniProt Q15005 (Q15005 whole entry, looked up): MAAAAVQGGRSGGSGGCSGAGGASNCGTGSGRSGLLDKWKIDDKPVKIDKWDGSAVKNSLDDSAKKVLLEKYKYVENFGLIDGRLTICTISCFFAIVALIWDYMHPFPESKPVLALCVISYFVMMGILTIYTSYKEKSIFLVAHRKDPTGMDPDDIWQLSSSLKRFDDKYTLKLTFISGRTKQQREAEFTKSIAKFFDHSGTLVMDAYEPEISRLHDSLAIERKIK
Sequence of UniProt P62318 (P62318 whole entry, looked up): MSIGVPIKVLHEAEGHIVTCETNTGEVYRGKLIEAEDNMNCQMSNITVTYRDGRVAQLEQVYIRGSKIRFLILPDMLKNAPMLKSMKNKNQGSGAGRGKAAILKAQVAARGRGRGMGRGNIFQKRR

log2 fold change, inactive:
TIMM13 (UniProt Q9Y5L4) -0.031, SLC25A38 (UniProt Q96DW6) 0.005, SMARCA5 (UniProt O60264) -0.108, TEX30 (UniProt Q5JUR7) -0.013, SMG1 (UniProt Q96Q15) -0.088, SNRPD3 (UniProt P62318) 0.002, SUPT5H (UniProt O00267) -0.009, SPAST (UniProt Q9UBP0) 0.054, TBCD (UniProt Q9BTW9) 0.019, SMAP (UniProt O00193) 0.134, SPR (UniProt P35270) 0.063, TAOK3 (UniProt Q9H2K8) 0.007, SP3 (UniProt Q02447) -0.129, STOM (UniProt P27105) -0.039, TJP1 (UniProt Q07157) -0.033, SLC30A10 (UniProt Q6XR72) 0.05, SPCS2 (UniProt Q15005) -0.014, TM9SF4 (UniProt Q92544) -0.006, STAT5B (UniProt P51692) -0.153, SRSF10 (UniProt O75494) -0.179, SNX12 isoform 1 (UniProt Q9UMY4) 0.039, TBC1D15 isoform 3 (UniProt Q8TC07) 0.235, SYMPK (UniProt Q92797) -0.029
